Measured values as given in PubChem BioAssay AID1159580 (chemical genetic matrix, 2015).
The campaign covered roughly 5,500 compounds. About 2,000 (36%) were called active. Not shown: some 18% with an inconclusive outcome. No stated cut-off is given here; in the data, active means normalized growth mostly below about 0.91 (no sharp cut-off); inconclusive means no clear call, values can overlap the other calls; inactive means mostly above about 0.92. Some of the results follow.

Experiment: chemical genetic growth profiling, strain panel (AID 1159580);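 further: tested at 20 µM; growth read once vehicle control cultures reached saturation at 30 °C; 1 = growth at the plate median or of vehicle wells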
Conditions: growth OD

Measured: normalized growth

CC(=O)N[C@@H](Cc1c[nH]c2ccccc12)C(=O)O
inactive: S. cerevisiae deletion strains, locus YJR075W, strain HOC1, stronger effect = lower value 1 | S. cerevisiae deletion strains, locus YKL009W, strain mrt4, stronger effect = lower value 0.981 | S. cerevisiae deletion strains, locus YKL068W, stronger effect = lower value 1.01 | S. cerevisiae deletion strains, locus YKL085W, strain MDH1 (second series), stronger effect = lower value 1.01 | S. cerevisiae deletion strains, locus YKL085W, strain MDH1, stronger effect = lower value 1.01 | S. cerevisiae deletion strains, locus YKL160W, strain elf1, stronger effect = lower value 0.962 | S. cerevisiae deletion strains, locus YKL190W, strain CNB1, stronger effect = lower value 1 | S. cerevisiae deletion strains, locus YKR001C, strain vps1, stronger effect = lower value 1.02 | S. cerevisiae deletion strains, locus YKR026C, strain gcn3, stronger effect = lower value 0.987 | S. cerevisiae deletion strains, locus YKR091W, strain srl3, stronger effect = lower value 0.977 | S. cerevisiae deletion strains, locus YLL001W, strain dnm1, stronger effect = lower value 0.983 | S. cerevisiae deletion strains, locus YLL026W, stronger effect = lower value 0.99 | S. cerevisiae deletion strains, locus YLL041C, strain sdh2, stronger effect = lower value 1 | S. cerevisiae deletion strains, locus YLR027C, strain aat2, stronger effect = lower value 0.994 | S. cerevisiae deletion strains, locus YLR039C, strain RIC1, stronger effect = lower value 1.02 | S. cerevisiae deletion strains, locus YLR058C, strain SHM2, stronger effect = lower value 1.01 | S. cerevisiae deletion strains, locus YLR102C, strain apc9, stronger effect = lower value 1.02 | S. cerevisiae deletion strains, locus YLR113W, strain HOG1, stronger effect = lower value 1 | S. cerevisiae deletion strains, locus YLR221C, strain rsa3, stronger effect = lower value 1.01 | S. cerevisiae deletion strains, locus YLR258W, strain gsy2, stronger effect = lower value 0.967 | S. cerevisiae deletion strains, locus YLR262C, strain YPT6 (second series), stronger effect = lower value 1.02 | S. cerevisiae deletion strains, locus YLR262C, strain YPT6, stronger effect = lower value 1.02 | S. cerevisiae deletion strains, locus YLR268W, strain sec22, stronger effect = lower value 1.04 | S. cerevisiae deletion strains, locus YLR320W, strain mms22, stronger effect = lower value 1.02 | S. cerevisiae deletion strains, locus YLR330W, strain CHS5, stronger effect = lower value 1.01 | S. cerevisiae deletion strains, locus YLR342W, strain FKS1 (second series), stronger effect = lower value 1.04 | S. cerevisiae deletion strains, locus YLR342W, strain FKS1, stronger effect = lower value 0.981 | S. cerevisiae deletion strains, locus YLR357W, strain rsc2, stronger effect = lower value 0.983 | S. cerevisiae deletion strains, locus YLR370C, strain arc18, stronger effect = lower value 0.995 | S. cerevisiae deletion strains, locus YLR371W, strain rom2, stronger effect = lower value 1.03 | S. cerevisiae deletion strains, locus YLR384C, strain iki3, stronger effect = lower value 0.984 | S. cerevisiae deletion strains, locus YLR418C, strain cdc73, stronger effect = lower value 1.07 | S. cerevisiae deletion strains, locus YML016C, strain PPZ1, stronger effect = lower value 1.01 | S. cerevisiae deletion strains, locus YML032C, strain rad52, stronger effect = lower value 1.02 | S. cerevisiae deletion strains, locus YML120C, strain ndi1, stronger effect = lower value 0.989 | S. cerevisiae deletion strains, locus YML124C, strain tub3, stronger effect = lower value 1.02 | S. cerevisiae deletion strains, locus YMR058W, strain fet3, stronger effect = lower value 0.988 | S. cerevisiae deletion strains, locus YMR078C, strain ctf18, stronger effect = lower value 1.02 | S. cerevisiae deletion strains, locus YMR125W, strain sto1, stronger effect = lower value 0.973 | S. cerevisiae deletion strains, locus YMR129W, stronger effect = lower value 0.976 | S. cerevisiae deletion strains, locus YMR205C, strain PFK2, stronger effect = lower value 0.985 | S. cerevisiae deletion strains, locus YMR223W, strain ubp8, stronger effect = lower value 1.02 | S. cerevisiae deletion strains, locus YMR231W, strain pep5, stronger effect = lower value 0.978 | S. cerevisiae deletion strains, locus YMR263W, strain SAP30, stronger effect = lower value 0.998 | S. cerevisiae deletion strains, locus YMR307W, strain GAS1, stronger effect = lower value 0.959 | S. cerevisiae deletion strains, locus YNL067W, strain RPL9B, stronger effect = lower value 1.01 | S. cerevisiae deletion strains, locus YNL071W, strain lat1, stronger effect = lower value 0.99 | S. cerevisiae deletion strains, locus YNL128W, strain TEP1, stronger effect = lower value 1.01 | S. cerevisiae deletion strains, locus YNL153C, strain GIM3, stronger effect = lower value 1.01 | S. cerevisiae deletion strains, locus YNL183C, strain NPR1, stronger effect = lower value 0.886 | S. cerevisiae deletion strains, locus YNL209W, strain ssb2, stronger effect = lower value 0.989 | S. cerevisiae deletion strains, locus YNL233W, strain BNI4, stronger effect = lower value 1.01 | S. cerevisiae deletion strains, locus YNL248C, strain rpa49, stronger effect = lower value 0.98 | S. cerevisiae deletion strains, locus YNL250W, strain rad50, stronger effect = lower value 1 | S. cerevisiae deletion strains, locus YNL271C, strain bni1, stronger effect = lower value 1.03 | S. cerevisiae deletion strains, locus YNL298W, strain CLA4, stronger effect = lower value 1.02 | S. cerevisiae deletion strains, locus YNL307C, strain MCK1, stronger effect = lower value 1.03 | S. cerevisiae deletion strains, locus YNL322C, strain KRE1 (second series), stronger effect = lower value 0.995 | S. cerevisiae deletion strains, locus YNL322C, strain KRE1, stronger effect = lower value 1 | S. cerevisiae deletion strains, locus YNR049C, strain mso1, stronger effect = lower value 0.959 | S. cerevisiae deletion strains, locus YNR052C, strain pop2, stronger effect = lower value 1.01 | S. cerevisiae deletion strains, locus YOL006C, strain TOP1, stronger effect = lower value 1.09 | S. cerevisiae deletion strains, locus YOL012C, strain htz1 0.924 | S. cerevisiae deletion strains, locus YOL147C, strain pex11, stronger effect = lower value 1.02 | S. cerevisiae deletion strains, locus YOR001W, strain rrp6, stronger effect = lower value 1.01 | S. cerevisiae deletion strains, locus YOR061W, strain CKA2, stronger effect = lower value 1.01 | S. cerevisiae deletion strains, locus YOR069W, strain VPS5, stronger effect = lower value 1 | S. cerevisiae deletion strains, locus YOR070C, strain gyp1, stronger effect = lower value 0.996 | S. cerevisiae deletion strains, locus YOR080W, strain dia2, stronger effect = lower value 0.986 | S. cerevisiae deletion strains, locus YOR083W, strain WHI5, stronger effect = lower value 0.97 | S. cerevisiae deletion strains, locus YOR106W, strain vam3, stronger effect = lower value 0.964 | S. cerevisiae deletion strains, locus YOR136W, strain idh2, stronger effect = lower value 1.01 | S. cerevisiae deletion strains, locus YOR144C, strain elg1, stronger effect = lower value 1.02 | S. cerevisiae deletion strains, locus YOR184W, strain ser1, stronger effect = lower value 1.02 | S. cerevisiae deletion strains, locus YOR231W, strain MKK1, stronger effect = lower value 0.994 | S. cerevisiae deletion strains, locus YOR265W, strain rbl2, stronger effect = lower value 1.01 | S. cerevisiae deletion strains, locus YOR270C, strain vph1, stronger effect = lower value 1.01 | S. cerevisiae deletion strains, locus YOR290C, strain snf2, stronger effect = lower value 0.974 | S. cerevisiae deletion strains, locus YOR316C, strain cot1, stronger effect = lower value 1.02 | S. cerevisiae deletion strains, locus YPL051W, strain arl3, stronger effect = lower value 0.989 | S. cerevisiae deletion strains, locus YPL055C, strain LGE1, stronger effect = lower value 1.01 | S. cerevisiae deletion strains, locus YPL078C, strain atp4, stronger effect = lower value 0.978 | S. cerevisiae deletion strains, locus YPL106C, strain sse1, stronger effect = lower value 0.949 | S. cerevisiae deletion strains, locus YPL240C, strain hsp82, stronger effect = lower value 1 | S. cerevisiae deletion strains, locus YPL241C, strain CIN2, stronger effect = lower value 1 | S. cerevisiae deletion strains, locus YPL256C, strain CLN2, stronger effect = lower value 0.99 | S. cerevisiae deletion strains, locus YPR119W, strain clb2, stronger effect = lower value 1.02 | S. cerevisiae deletion strains, locus YPR141C, strain kar3, stronger effect = lower value 1.02 | S. cerevisiae deletion strains, locus YPR163C, strain tif3, stronger effect = lower value 1.04 | S. cerevisiae deletion strains, locus YPR167C, strain met16, stronger effect = lower value 1.01 | S. cerevisiae deletion strains, strain wtn01, stronger effect = lower value 1.01 | S. cerevisiae strains, strain wild type, stronger effect = lower value 1
